Here are results for nine compounds from PubChem BioAssay (EPA / NIEHS).

Several values for one entry are separate records, joined by “and”; a condition that tells them apart may be missing. Identical values can stand only once. Where a structure was tested more than once in an assay, its records may differ in their call. Activity calls are given as the source filed them. The calls were made as follows: active = hit-call score of the fitted dose curve at least 0.9, where 1 is the maximum; inactive = score below 0.9.

The term AC50 denotes the concentration at which the activity in the assay is half-maximal.

Read-out in assay [1]: Intercellular Adhesion Molecule 1 (ICAM1), ICAM1 (gene 3383)
Kind of assay: BSK_BE3C_ICAM1: BioMAP Diversity Plus: BE3C Assay for Intercellular Adhesion Molecule 1 (ICAM1) Biomarker Activity (AID 2284278). Conditions: primary human bronchial epithelial cells. An outline of the steps: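 Measured by ELISA: ICAM-1 expressed by primary human bronchial epithelial cells 24 h after compound treatment, with upward-direction fitting versus DMSO vehicle.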

Read-out in assay [2]: Interferon-inducible T-cell alpha chemoattractant (ITAC), CXCL11 (gene 6373)
Kind of assay: BSK_BE3C_ITAC: BioMAP Diversity Plus: BE3C Assay for Interferon-inducible T-cell alpha chemoattractant (ITAC) Biomarker Activity (AID 2284279). Conditions: primary human bronchial epithelial cells. In short, it runs like this:
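Steps: dose human bronchial epithelial cells with chemical; incubate 24 h; measure I-TAC by ELISA; fit endpoint in positive direction against DMSO control. Cytotoxicity was checked in parallel cultures by SRB staining at harvest.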

Read-out in assay [3]: Interleukin-8 (IL8), CXCL8 (gene 3576)
Kind of assay: BSK_BE3C_IL8: BioMAP Diversity Plus: BE3C Assay for Interleukin-8 (IL8) Biomarker Activity (AID 2284280). To be noted: primary human bronchial epithelial cells. How it is done: (§1) BSK_BE3C is a cell-based, multiplexed-readout assay that uses bronchial epithelial cell, a human lung primary cell, with measurements taken at 24 hours after chemical dosing in a 96-well plate.BSK_BE3C_IL8 is an assay component measured in the BSK_BE3C assay. It measures IL-8 antibody related to regulation of gene expression using ELISA technology.Data from the assay component BSK_BE3C_IL8 was analyzed at the endpoint, BSK_BE3C_IL8, in the positive analysis fitting direction relative to DMSO as the negative control and baseline of activity. Using a type of binding reporter, gain or loss-of-signal activity can be used to understand protein changes. To generalize the intended target to other relatable targets, this assay endpoint is annotated to the 'cytokine' intended target family, where the subfamily is 'interleukins'.
(§2) The levels of cell surface (or secreted, indicated by the prefix "s") biomarker endpoints were measured by ELISA. Overt cytotoxicity to cells in confluent adherent cultures (all systems other than the BT system) was assessed by measuring total protein levels using sulforhodamine B (SRB) staining in parallel cultures at the time of biomarker measurements, indicated as SRB endpoints. For proliferation assays for adherent cell types, individual cell types are cultured at sub-confluence and relative cell numbers quantified by SRB staining at time points optimized for each system (48 h: 3C and CASM3C systems; 72 h: BT and HDF3CGF systems; 96 h: SAg system). SRB was performed by staining cells with 0.1% SRB after fixation with 10% TCA and reading wells at 560 nm.Viability and proliferation of PBMC (T cells) was quantified by Alamar Blue reduction for the SAg and BT systems. For PBMC viability (referred to as PBMC Cytotoxicity within the assay endpoint names), cells were plated (75,000/well in a 96-well plate) and then chemical samples added for 1 h before addition of activators, SEB and TSST-1 (20 ng/mL final concentration each). Cells were incubated for 90 h. Then, Alamar Blue (20 uL/well) (Invitrogen, Cat DAL1100) was added for 6 h, and the plates were read with a fluorescence microplate reader at 546/580 nm (excitation/emission). For PBMC proliferation, cells were plated and activated as above but incubated for only 16 h prior to addition of Alamar Blue. Plates were read after 6 h.

Read-out in assay [4]: Epidermal growth factor receptor (EGFR), EGFR (gene 1956)
The experiment in a line: BSK_BE3C_EGFR: BioMAP Diversity Plus: BE3C Assay for Epidermal growth factor receptor (EGFR) Biomarker Activity (AID 2284281). Conditions: primary human bronchial epithelial cells. How it is done:
as §1, with “plate.BSK_BE3C_EGFR” for “plate.BSK_BE3C_IL8”, “EGFR” for “IL-8”, “BSK_BE3C_EGFR” for “BSK_BE3C_IL8”, “BSK_BE3C_EGFR,” for “BSK_BE3C_IL8,”, “'kinase'” for “'cytokine'”, “'receptor tyrosine kinase'.” for “'interleukins'.”
as §2

Read-out in another assay: KRT18 (gene 3875)
Kind of assay: BSK_BE3C_Keratin818: BioMAP Diversity Plus: BE3C Assay for Keratin 818 Biomarker Activity (AID 2284282). Conditions: primary human bronchial epithelial cells. An outline of the steps:
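BE3C: human bronchial epithelial primary cells, 24 h exposure, Keratin 8/18 ELISA; DMSO = negative control/baseline; cytotoxicity by parallel SRB stain (0.1% SRB after 10% TCA fixation, 560 nm).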

Read-out in assay [5]: Matrix Metallopeptidase 9 (MMP9), MMP9 (gene 4318)
The experiment in a line: BSK_BE3C_MMP9: BioMAP Diversity Plus: BE3C Assay for Matrix Metallopeptidase 9 (MMP9) Biomarker Activity (AID 2284283). Conditions: primary human bronchial epithelial cells. In short, it runs like this: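 ELISA read-out of MMP-9 after 24 h compound exposure of human lung bronchial epithelial primary cells (BE3C). Fit in gain direction vs DMSO negative control; total protein by SRB in parallel cultures flagged overt cytotoxicity.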

Read-out in assay [6]: Plasminogen activator inhibitor-1 (PAI1), SERPINE1 (gene 5054)
Kind of assay: BSK_CASM3C_PAI1: BioMAP Diversity Plus: CASM3C Assay for Plasminogen activator inhibitor-1 (PAI1) Biomarker Activity (AID 2284284).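 Also: PAI-1 protein level measured by ELISA 24 h after dosing.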 To be noted: primary human coronary artery smooth muscle cells.

Read-out in assay [7]: Monocyte Chemoattractant Protein-1 (MCP1), CCL2 (gene 6347)
The experiment in a line: BSK_hDFCGF_MCP1: BioMAP Diversity Plus: hDFCGF Assay for Monocyte Chemoattractant Protein-1 (MCP1) Biomarker Activity (AID 2284285). Conditions: primary human foreskin fibroblasts. An outline of the steps: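 Human foreskin fibroblasts (hDFCGF system) were exposed to compound and secreted MCP-1 was measured by ELISA after 24 hours. Activity was fitted relative to DMSO. Cytotoxicity was checked by SRB total-protein staining in parallel cultures.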

Read-out in assay [8]: Interleukin-8 (IL8), CXCL8 (gene 3576)
Kind of assay: BSK_IMphg_IL8: BioMAP Diversity Plus: IMphg Assay for Interleukin-8 (IL8) Biomarker Activity (AID 2284277). Conditions: primary human endothelial cells with macrophages. An outline of the steps:
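Co-culture of human venular endothelial cells and macrophages exposed to chemicals for 24 h; IL-8 quantified by ELISA and compared against the DMSO baseline, with SRB total-protein staining in parallel cultures for cytotoxicity.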

Read-out in assay [9]: Vascular cell adhesion molecule 1 (VCAM1), VCAM1 (gene 7412)
Kind of assay: BSK_IMphg_VCAM1: BioMAP Diversity Plus: IMphg Assay for Vascular cell adhesion molecule 1 (VCAM1) Biomarker Activity (AID 2284286). To be noted: primary human endothelial cells with macrophages. In short, it runs like this:
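Human venular endothelial cells co-cultured with macrophages; VCAM-1 quantified by ELISA 24 h after dosing, fitted in the positive direction against DMSO. Cytotoxicity was checked in parallel cultures by SRB total-protein staining (0.1% SRB after 10% TCA fixation, 560 nm).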

`Oc1ccccc1Cc1ccccc1O`: the result (in [1]; in [2]; in [3]; in assay [4]; with KRT18 (gene 3875); in [5]) was inactive. The result in [6] and in assay [7] was inactive. Moreover, the AC50 in assay [5] is 20 µM (active).
Regarding `CC(C)C(=O)OCCc1ccccc1`, the result (in assay [1]; in assay [2]; in assay [3]; in [4]; in the assay with KRT18 (gene 3875); in assay [5]) was inactive. Besides, the result in assay [6] and in [7] was inactive. Further, the AC50 with KRT18 (gene 3875) is 0.522 µM (active).
Regarding `O=C(O)C(F)(F)C(F)(F)C(F)(F)C(F)(F)C(=O)O`, the result (in assay [8]; in assay [1]; in assay [2]; in assay [3]; in assay [4]; with KRT18 (gene 3875)) was inactive. In addition, the result in [5], in [6], in [7] and in assay [9] was inactive.
As for `Nc1nc(N)nc(-c2ccccc2)n1`, the outcome (in assay [1]; in [2]; in assay [3]; in assay [4]; with KRT18 (gene 3875); in assay [5]) was inactive. For the same compound, the outcome in assay [6] and in [7] was inactive.
In the case of `c1ccc(Nc2cccc3ccccc23)cc1`, the AC50 in [1] is 12.7 µM (active); in [2] it was 27.2 µM (active) and 30.3 µM (active); in assay [4] it was 17.6 µM (active) and 37 µM (active); with KRT18 (gene 3875), 20 µM (active); in assay [5], 20 µM (active) and 26.6 µM (active); in assay [7], 20.8 µM (active) and 14.2 µM (active). For the same compound, the result in assay [1], in assay [3] and in assay [6] was inactive.
Regarding `CC(CCC(=O)O)(c1ccc(O)cc1)c1ccc(O)cc1`, the outcome (in assay [1]; in assay [2]; in [3]; in assay [4]; with KRT18 (gene 3875); in [5]) was inactive. In addition, the result in assay [6] and in [7] was inactive.
As for `CCCC(C)C(=O)OCC` (stereo not given), the result (in assay [1]; in assay [2]; in assay [3]; in assay [4]; in the assay with KRT18 (gene 3875); in assay [5]) was inactive. Also, the result in assay [6] and in assay [7] was inactive.
Regarding `C[N+](C)(C)CCCNS(=O)(=O)C(F)(F)C(F)(F)C(F)(F)C(F)(F)C(F)(F)C(F)(F)C(F)(F)C(F)(F)F`, the AC50 in [8] was 43 µM (active) and 30 µM (active); in [3], 18.1 µM (active); in assay [7], 44.8 µM (active) and 44.4 µM (active); in assay [9], 13.9 µM (active) and 22.4 µM (active). Besides, the result (in assay [1]; in assay [2]; in assay [4]; with KRT18 (gene 3875); in [5]; in [6]) was inactive.
Turning to `CCCCCCCCCCCC(=O)N(C)CC(=O)O`, the outcome (in [1]; in assay [2]; in assay [3]; in [4]; in the assay with KRT18 (gene 3875); in assay [5]) was inactive. Moreover, the outcome in assay [6] and in [7] was inactive. Further, the AC50 in assay [7] is 5.84 µM (active).
